Several values for one entry are separate records, joined by “and”; a condition that tells them apart may be missing. Identical values can stand only once. The campaign covered roughly 5,500 compounds. About 2,000 (36%) were called active. Inconclusive results (about 18%) are left out. Some of the results follow. Values without a mark were called inactive. No stated cut-off is given here; in the data, active means normalized growth mostly below about 0.91 (no sharp cut-off); inconclusive means no clear call, values can overlap the other calls; inactive means mostly above about 0.92.
Assay: chemical genetic growth profiling, strain panel (AID 1159580);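 further: tested at 20 µM; growth read once vehicle control cultures reached saturation at 30 °C; 1 = growth at the plate median or of vehicle wells; lower values mean less growth of the strain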
Conditions: S. cerevisiae deletion strains, growth OD

For `COc1ccc2cc3[n+](cc2c1OC)CCc1cc2c(cc1-3)OCO2`, the normalized growth (locus YAL013W, strain DEP1, active compounds read low) was 0.509 (active), the normalized growth (locus YAL021C, strain ccr4, active compounds read low) was 0.997 and the normalized growth (locus YAL026C, strain drs2, active compounds read low) was 0.99. The normalized growth (locus YAL030W, strain snc1, active compounds read low) was 0.996, the normalized growth (locus YBL061C, strain skt5, active compounds read low) was 0.986 and the normalized growth (locus YBR009C, strain hhf1, active compounds read low) was 1. It also gave a normalized growth (locus YBR021W, strain FUR4, active compounds read low) of 0.847, a normalized growth (locus YBR023C, strain chs3, active compounds read low) of 0.982 and a normalized growth (locus YBR171W, strain sec66, active compounds read low) of 0.983. For the same compound, the normalized growth (locus YBR229C, strain ROT2, active compounds read low) was 0.762 (active), the normalized growth (locus YBR231C, strain swc5, active compounds read low) was 0.985 and the normalized growth (locus YBR279W, strain paf1, active compounds read low) was 0.987. For the same compound, the normalized growth (locus YCL011C, strain gbp2, active compounds read low) was 0.998, the normalized growth (locus YCL016C, strain dcc1, active compounds read low) was 0.982 and the normalized growth (locus YCL029C, strain bik1, active compounds read low) was 0.379 (active). It also gave a normalized growth (locus YCL061C, strain MRC1, active compounds read low) of 1.01, a normalized growth (locus YCL069W, strain vba3, active compounds read low) of 0.999 and a normalized growth (locus YCR088W, strain abp1, active compounds read low) of 0.98. For the same compound, the normalized growth (locus YDL005C, strain med2, active compounds read low) was 0.984, the normalized growth (locus YDL035C, strain GPR1, active compounds read low) was 0.278 (active) and the normalized growth (locus YDL040C, strain nat1, active compounds read low) was 0.986. The normalized growth (locus YDL074C, strain BRE1, active compounds read low) was 0.352 (active), the normalized growth (locus YDL101C, strain DUN1, active compounds read low) was 0.569 (active) and the normalized growth (locus YDL134C, strain PPH21, active compounds read low) was 0.398 (active). The normalized growth (locus YDL185W, strain tfp1, active compounds read low) was 1, the normalized growth (locus YDL192W, strain arf1, active compounds read low) was 0.436 (active) and the normalized growth (locus YDR001C, strain nth1, active compounds read low) was 0.981. The normalized growth (locus YDR069C, strain doa4, active compounds read low) was 1, the normalized growth (locus YDR101C, strain arx1, active compounds read low) was 0.278 (active) and the normalized growth (locus YDR137W, strain rgp1, active compounds read low) was 0.979. The normalized growth (locus YDR150W, strain NUM1, active compounds read low) was 0.681 (active), the normalized growth (locus YDR159W, strain sac3, active compounds read low) was 1.02 and the normalized growth (locus YDR162C, strain NBP2, active compounds read low) was 0.533 (active). For the same compound, the normalized growth (locus YDR195W, strain ref2) was 0.977, the normalized growth (locus YDR297W, strain sur2, active compounds read low) was 0.99 and the normalized growth (locus YDR318W, strain mcm21, active compounds read low) was 0.461 (active). For the same compound, the normalized growth (locus YDR334W, strain swr1, active compounds read low) was 0.973, the normalized growth (locus YDR335W, strain msn5, active compounds read low) was 0.967 and the normalized growth (locus YDR388W, active compounds read low) was 0.365 (active). The normalized growth (locus YDR392W, strain spt3, active compounds read low) was 0.984, the normalized growth (locus YDR502C, strain sam2, active compounds read low) was 0.345 (active) and the normalized growth (locus YEL003W, strain gim4, active compounds read low) was 0.99. The normalized growth (locus YEL037C, strain rad23, active compounds read low) was 0.981, the normalized growth (locus YEL061C, strain CIN8 (second series), active compounds read low) was 0.993 and the normalized growth (locus YEL061C, strain CIN8, active compounds read low) was 0.567 (active). The normalized growth (locus YER015W, strain faa2, active compounds read low) was 0.991, the normalized growth (locus YER016W, strain bim1, active compounds read low) was 0.981 and the normalized growth (locus YER110C, active compounds read low) was 0.452 (active). For the same compound, the normalized growth (locus YER111C, strain swi4, active compounds read low) was 1, the normalized growth (locus YER155C, strain BEM2 (second series), active compounds read low) was 0.968 and the normalized growth (locus YER155C, strain BEM2, active compounds read low) was 0.957. The normalized growth (locus YER167W, strain BCK2, active compounds read low) was 0.467 (active), the normalized growth (locus YFR010W, strain ubp6, active compounds read low) was 0.992 and the normalized growth (locus YGL078C, strain dbp3, active compounds read low) was 0.854 (active). For the same compound, the normalized growth (locus YGL086W, strain mad1, active compounds read low) was 0.394 (active), the normalized growth (locus YGL167C, strain pmr1, active compounds read low) was 0.983 and the normalized growth (locus YGL173C, strain kem1, active compounds read low) was 0.989. The normalized growth (locus YGL227W, strain vid30, active compounds read low) was 0.989, the normalized growth (locus YGL240W, strain doc1, active compounds read low) was 0.996 and the normalized growth (locus YGL248W, strain PDE1, active compounds read low) was 0.3 (active). For the same compound, the normalized growth (locus YGL253W, strain hxk2, active compounds read low) was 0.988, the normalized growth (locus YGR078C, strain PAC10, active compounds read low) was 0.481 (active) and the normalized growth (locus YGR135W, strain pre9, active compounds read low) was 0.318 (active). For the same compound, the normalized growth (locus YGR229C, strain SMI1, active compounds read low) was 0.454 (active), the normalized growth (locus YGR252W, strain gcn5, active compounds read low) was 0.604 (active) and the normalized growth (locus YHR013C, strain ard1, active compounds read low) was 0.943. The normalized growth (locus YHR027C, strain rpn1, active compounds read low) was 0.998, the normalized growth (locus YHR030C, strain SLT2, active compounds read low) was 0.664 (active) and 0.844 (active) and the normalized growth (locus YHR079C, strain IRE1 (second series), active compounds read low) was 0.439 (active). For the same compound, the normalized growth (locus YHR079C, strain IRE1, active compounds read low) was 0.783 (active), the normalized growth (locus YHR094C, strain hxt1, active compounds read low) was 0.689 (active) and the normalized growth (locus YHR129C, strain ARP1, active compounds read low) was 0.699 (active). For the same compound, the normalized growth (locus YHR142W, strain chs7, active compounds read low) was 0.995, the normalized growth (locus YHR200W, strain rpn10, active compounds read low) was 0.518 (active) and the normalized growth (locus YIL066C, strain RNR3, active compounds read low) was 0.373 (active). For the same compound, the normalized growth (locus YIL073C, strain SPO22, active compounds read low) was 0.209 (active), the normalized growth (locus YIL125W, strain kgd1, active compounds read low) was 0.966 and the normalized growth (locus YIR030C, strain dcg1, active compounds read low) was 0.521 (active). The normalized growth (locus YJL092W, strain hpr5, active compounds read low) was 0.982, the normalized growth (locus YJL095W, strain BCK1 (second series), active compounds read low) was 1.01 and the normalized growth (locus YJL095W, strain BCK1, active compounds read low) was 0.417 (active) and 0.79 (active). For the same compound, the normalized growth (locus YJL115W, strain asf1, active compounds read low) was 0.986, the normalized growth (locus YJL129C, strain trk1, active compounds read low) was 0.993 and the normalized growth (locus YJL134W, strain LCB3, active compounds read low) was 0.874 (active). The normalized growth (locus YJL154C, strain vps35, active compounds read low) was 0.974, the normalized growth (locus YJL164C, strain tpk1, active compounds read low) was 0.99 and the normalized growth (locus YJL166W, strain qcr8, active compounds read low) was 1.01. The normalized growth (locus YJL168C, strain set2, active compounds read low) was 0.826 (active), the normalized growth (locus YJL187C, strain SWE1 (second series), active compounds read low) was 0.291 (active) and the normalized growth (locus YJL187C, strain SWE1, active compounds read low) was 0.989. The normalized growth (locus YJR043C, strain POL32, active compounds read low) was 0.482 (active) and the normalized growth (locus YJR066W, strain TOR1, active compounds read low) was 0.765 (active).

Source: PubChem BioAssay AID1159580 (chemical genetic matrix, 2015)
